In PubChem BioAssay (NCATS):
Inconclusive results are not listed. A call without a number means that no potency is given here. A number with no mark means an inactive call. Activity calls are given as the source filed them. Calls follow the shape of the dose curve; as a rule, active = well fitted curve in the direction sought with a large enough effect; inconclusive = small, poorly fitted or top-dose-only effect, or another doubt; inactive = no such curve, though single readings can be large; an effect the other way counts as inactive or inconclusive.

What was measured:
[1] = Panc-1005 Cancer Cell Toxicity qHTS against the NCATS CANVASS Library (AID 1347349); also: nearly all actives have a fitted effect of over 60% in size; also: potency is read from the fitted curve at half-maximal effect
Method in brief: (§1)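 Per well, 1000 cells; exposure 72 h with compound at 11 final concentrations; readout CellTiter-Glo luminescence.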

[2] = SW1088 Cancer Cell Toxicity qHTS against the NCATS CANVASS Library (AID 1347350); also: nearly all actives have a fitted effect of over 75% in size; also: potency is read from the fitted curve at half-maximal effect
Method in brief: as §1

[3] = COV-362 Cancer Cell Toxicity qHTS against the NCATS CANVASS Library (AID 1347352); also: potency is read from the fitted curve at half-maximal effect
Method in brief: (§2)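 qHTS cytotoxicity: compounds tested in 11 concentrations on 1000 seeded cells per well over 72 h; bortezomib served as control; signal from CellTiter-Glo luminescence.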

[4] = A2780 Cisplatin Sensitive Ovarian Cancer Cell Toxicity qHTS against the NCATS CANVASS Library (AID 1347353); also: nearly all actives have a fitted effect of over 60% in size; also: potency is read from the fitted curve at half-maximal effect
Method in brief: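 Seventy-two-hour exposure of cisplatin-sensitive A2780 ovarian cells to an 11-concentration qHTS series; cytotoxicity is inferred from loss of ATPLite luminescence. Bortezomib titration served as positive control.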

[5] = UWB1.289-WTBRCA1 Cancer Cell Toxicity qHTS against the NCATS CANVASS Library (AID 1347354); also: potency is read from the fitted curve at half-maximal effect
Method in brief: as §2

[6] = test system: NAD(P)H diaphorase (Clostridium kluyveri); experiment: Diaphorse counterscreen qHTS: Assay Interference Panel against the NCATS CANVASS Library (AID 1347362)
Method in brief: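 Clostridium kluyveri diaphorase in PBS with 0.01% Tween-20 was preincubated 15 min at room temperature in the dark with compounds (11-point series). Resorufin fluorescence (ex 525/20, em 598/25) was read 5 min after adding resazurin/NADH.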

[7] = KB-8-5-11 Cancer Cell Toxicity qHTS against the NCATS CANVASS Library (AID 1347364); also: nearly all actives have a fitted effect of over 75% in size; also: potency is read from the fitted curve at half-maximal effect
Method in brief: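 Natural products were titrated in 11 points onto KB-8-5-11 cells, 500 per well, and cytotoxicity was scored from CellTiter-Glo luminescence after 72 hr culture.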

[8] = G06 Cancer Cell Toxicity qHTS against the NCATS CANVASS Library (AID 1347368); also: nearly all actives have a fitted effect of over 60% in size; also: potency is read from the fitted curve at half-maximal effect
Method in brief: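 Cytotoxicity toward canine glioma G06 cells is scored from cellular ATP via luminescence after 72 hr compound exposure at 500 cells/well.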

[9] = qHTS for Hypoxia signaling pathway (HIF-1) agonists against the NCATS CANVASS Library (AID 1347375); also: potency is read from the fitted curve at half-maximal effect
Method in brief: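 Inducers of HIF-1 signaling were detected in ME-180 cells bearing an HRE-driven beta-lactamase reporter after 17 h compound exposure. Activity came from CCF4-AM FRET emission ratio (460/530 nm) in qHTS format.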

[10] = DH5-alpha competent E. coli microbial cell viability qHTS against the NCATS CANVASS Library (AID 1347377); settings: outcome: dose series up to 46.1 µM unless noted
Method in brief: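 Cell viability of competent DH5-alpha E. coli is scored from ATP content by luminescence. Cells sit overnight at 37C with compound across an 11-point concentration series.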

[11] = qHTS for H2AX Agonists against the NCATS CANVASS Library (AID 1347378);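 also: phospho-H2AX S139 level in CHO-K1 lysates by TR-FRET emission ratio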; also: potency is read from the fitted curve at half-maximal effect
Method in brief: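 Signal is the 665/620 nm emission ratio from europium cryptate and d2 antibody pair, rising with S139-phosphorylated H2AX. CHO-K1 cells saw test agents for 3 hr at 37C; detection ran 24 hr at room temperature.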

[12] = qHTS for Inflammasome Signaling Inhibitors: IL-1-beta AlphaLISA screen against the NCATS CANVASS Library (AID 1347379);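 also: human THP-1 cells primed with LPS then triggered with ATP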;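 as to potency: secreted IL-1B measured as AlphaLISA emission at 615 nm; potency is read from the fitted curve at half-maximal effect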
Method in brief: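 Human THP-1 cells were pretreated 1 hr at 37 °C with compounds (up to 57.5 uM final), then stimulated with LPS (250 ng/mL final) and ATP (1.25 mM final). Secreted IL-1B was read by AlphaLISA after 16 hr.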

[13] = Cytotoxicity qHTS for assessment of Hepg2 cells membrane integrity screened against the NCATS CANVASS Library (AID 1347387)
Method in brief: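 Fluorescence proportional to lysed-cell number, from LDH leaking out of HepG2 cells exposed 5 hr at 37C to 0.59 nM - 46 uM compound (11-point qHTS), is measured after 10 min with CytoTox-ONE.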

[14] = qHTS assay for small molecule disruptors of mitochondrial membrane potential screened against the NCATS CANVASS Library (AID 1347389); also: nearly all actives have a fitted effect of over 60% in size; also: potency is read from the fitted curve at half-maximal effect
Method in brief: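 Compounds tested in 11-point qHTS series on HepG2 cells for 1 hr; membrane-potential dye added for 30 min at 37C. Lower red-to-green ratio indicates loss of potential.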

[15] = Secretion counterscreen for inhibitors of the SERCaMP assay screened against the NCATS CANVASS Library (AID 1347390);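 also: light from luciferase secreted into medium read as a measure of general secretion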; also: potency is read from the fitted curve at half-maximal effect
Method in brief: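 Natural products are titrated in an 11-point series up to 77 uM onto SH-SY5Y-GLuc STOP cells for 20 h. Secreted reporter activity is measured as coelenterazine-driven luminescence, with Brefeldin A on each plate.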

[16] = qHTS for activators of dead-cell proteases activity screened against the NCATS CANVASS Library (AID 1347392);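 also: luminescence from protease leaking out of membrane-damaged cells cleaving impermeant substrate; rising signal means more cytotoxicity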; also: potency is read from the fitted curve at half-maximal effect
Method in brief: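 HepG2 cells (2000/well) attached 18 h at 37C, then exposed 5 h to compounds (11-point qHTS). Dead-cell protease activity read as luminescence from cell-impermeant AAF-aminoluciferin substrate after 15 min at room temperature.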

[17] = qHTS for inhibitors of ER calcium dysfunction: SERCaMP assay screened against the NCATS CANVASS Library (AID 1347393); also: nearly all actives have a fitted effect of over 40% in size; also: potency is read from the fitted curve at half-maximal effect
Method in brief: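 qHTS in SH-SY5Y reporter cells: 16 h compound pretreatment, 4 h thapsigargin, then secreted Gaussia luciferase measured by luminescence.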

[18] = Vero-766 cells viability qHTS against the NCATS CANVASS Library: Counterscreen for Zika virus inhibition assay (AID 1347394); also: nearly all actives have a fitted effect of over 60% in size; also: potency is read from the fitted curve at half-maximal effect
Method in brief: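 Counterscreen for toxicity: Vero 766 cells exposed 72 h to an 11-point compound series, viability by CellTiter-Glo.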

[19] = qHTS for inhibitors of Wild type Zika virus screened against the NCATS CANVASS Library (AID 1347396); also: potency is read from the fitted curve at half-maximal effect
Method in brief: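 Using ATP-based luminescence (CellTiter Glo), this screen scores rescue of Vero 766 cells from wild-type Zika killing at 72 h post-infection. Compounds are tested in a concentration series.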

[20] = qHTS for activators of Nrf2/ARE signaling pathway screened against the NCATS CANVASS Library (AID 1347391); also: nearly all actives have a fitted effect of over 60% in size; also: potency is read from the fitted curve at half-maximal effect
Method in brief: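 Cells carrying an ARE-driven beta-lactamase reporter (HepG2 background) are dosed for 16 h, then stained with CCF4. Cell viability in the same wells is measured by CellTiter-Glo luminescence.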

| SMILES | Potency [1] | Potency [2] | Potency [3] | Potency [4] | Potency [5] | Potency [6] | Potency [7] | Potency [8] | Potency [9] | outcome [10] | Potency [11] | Potency [12] | outcome [13] | Potency [14] | Potency [15] | Potency [16] | Potency [17] | Potency [18] | Potency [19] | Potency [20] |
| --- | --- | --- | --- | --- | --- | --- | --- | --- | --- | --- | --- | --- | --- | --- | --- | --- | --- | --- | --- | --- |
| O=C1C[C@@H](c2ccc(O)c(-c3c(O)cc(O)c4c3O[C@H](c3ccc(O)cc3)CC4=O)c2)Oc2cc(O)cc(O)c21 | inactive | inactive | inactive | inactive | inactive | inactive | inactive | inactive | inactive | inactive | inactive | inactive | inactive | inactive | inactive | inactive | inactive | inactive | inactive |  |
| C/C(=C\[C@H](C)C(=O)CCCC1CC(=O)NC(=O)C1)[C@@H]1OC(=O)/C=C/CC/C=C/C[C@@H](O)[C@@H]1C | 1.88 µM (active) |  |  | 0.833 µM (active) |  | inactive |  | 1.05 µM (active) | inactive | inactive |  | 9.68 µM (active) | inactive | inactive | 3.84 µM (active) | inactive | inactive | inactive | inactive | inactive |
| C[C@@]12CCC[C@@](C)(C(=O)O)[C@H]1CC[C@]13C[C@H]4C[C@H](O[C@@]4(C)C1)[C@H]32 | inactive | inactive | inactive | inactive |  | inactive | inactive | inactive | inactive | inactive | inactive | inactive | inactive | inactive | inactive | inactive | inactive | inactive | inactive | inactive |
| CC(=O)[C@@H]1[C@@H](O)C[C@H]2[C@]3(C)CC[C@H]4C(C)(C)CCC[C@]4(CO)[C@H]3C[C@H]3OC(=O)[C@@H]1[C@@]32C | inactive | inactive | inactive | inactive | inactive | inactive | inactive | inactive | inactive | inactive | inactive | inactive | inactive | inactive | inactive | inactive | 38.4 µM (active) | inactive | inactive | inactive |
| O=c1cc(-c2ccc(O)c(O[C@@H]3O[C@H](CO)[C@@H](O)[C@H](O)[C@H]3O)c2)oc2cc(O[C@@H]3O[C@H](CO)[C@@H](O)[C@H](O)[C@H]3O)cc(O)c12 | inactive | inactive | inactive |  | inactive |  | inactive |  | inactive | inactive | inactive | inactive | inactive | inactive | inactive | inactive | inactive | inactive | inactive | inactive |
| COc1ccc([C@@H]2c3cc(OC)c(OC)cc3C(=O)C(C)C2C)cc1OC (stereo not given in full) | inactive | inactive | inactive |  | inactive | inactive | inactive | inactive | inactive | inactive | inactive | inactive | inactive | inactive | inactive | inactive | 38.4 µM (active) | inactive | inactive |  |
| Oc1ccc([C@H]2Oc3ccc(/C=C/c4cc(O)cc(O)c4)cc3C2c2cc(O)cc(O)c2)cc1 (stereo not given in full) | inactive |  | inactive | inactive | inactive | inactive | inactive | inactive | inactive | inactive | inactive |  | inactive | inactive | inactive | inactive |  |  | inactive | inactive |
| C=CC(=C)CC[C@]1(C)[C@H]2C[C@H](OC(=O)C(C)CC)C=C3[C@H](OC(C)=O)O[C@H](OC(C)=O)[C@@]32[C@H](OC)C[C@@H]1C (stereo not given in full) | 2.17 µM (active) | 0.769 µM (active) | 4.33 µM (active) | 1.52 µM (active) | 5.45 µM (active) |  | 7.62 µM (active) | 6.05 µM (active) | 19.3 µM (active) |  | 19.9 µM (active) | 7.03 µM (active) |  | 15.2 µM (active) | 3.96 µM (active) | 60.6 µM (active) | inactive | 6.8 µM (active) | 6.76 µM (active) | inactive |
| C=C1C(=O)C[C@H]2C[C@@H]1[C@]2(C)CCC=C(C)C | inactive | inactive | inactive |  | inactive | inactive | inactive |  | inactive | inactive | inactive | inactive | inactive | inactive | inactive | inactive | 19.3 µM (active) | inactive | inactive | 16.6 µM (active) |
| C=C(C)CC[C@H](Cc1c(O)cc(O)c2c1O[C@H](c1ccc(O)cc1O)CC2=O)C(=C)C |  | 21.1 µM (active) | inactive |  | inactive | inactive | inactive | inactive | inactive |  | inactive | inactive | inactive | 18.6 µM (active) |  | inactive | 30.5 µM (active) | 23.4 µM (active) | inactive |  |
| O=Cc1ccc2n1C[C@@]1(C[C@H](O)[C@H](O)CO1)OC2 |  | inactive |  | inactive |  | inactive | inactive | inactive | inactive | inactive | inactive | inactive | inactive | inactive | inactive | inactive |  | inactive | inactive | inactive |
